Our source for the growth values is PubChem BioAssay (NCI).

Test systems include NCI-H23 lung; NCI-H226 lung; NCI-H322M lung; HOP-62 NSCLC; NCI-H460 lung; 786-0 renal; DU-145 prostate; MDA-MB-231 breast; SF-268 CNS; SF-539 CNS; M14 melanoma; SNB-19 CNS; U251 CNS; SN12C renal; UO-31 renal; SK-OV-3 ovarian; MDA-MB-435 melanoma; SW-620 colon; HCT-116 colon; KM12 colon.
Common to all, as to experiment: NCI-60 one-dose screen, 48 h (100 = growth as untreated, 0 = no growth, -100 = all killed)
Conditions in all cases: 10 µM unless noted

This is part of a sample that, as a whole, favours compounds with a hit. Of some 83,000 tested, about 20% had one in any assay.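 The endpoint reported here, percent growth, reads 100 for growth as untreated, 0 for no net growth and -100 for all cells dead.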 Unmarked numbers belong to inactive results. Active and inactive are the calls of the source. Rule for the calls: active = growth percent below 10; inactive = the rest.

`COC(=O)C(=[N+]=[N-])C(=O)OC`: the growth was 98.1% in the assay on NCI-H23 lung; 99.2% in the assay on NCI-H226 lung; 103% in the assay on NCI-H322M lung; 103% in the assay with HOP-62 NSCLC; 106% in the assay with NCI-H460 lung; 98.3% with 786-0 renal. For the same compound, the growth in the assay with DU-145 prostate is 112%; in the assay with MDA-MB-231 breast it was 113%; in the assay with SF-268 CNS, 106%; with SF-539 CNS, 103%; in the assay with M14 melanoma, 103%; with SNB-19 CNS it was 103%. The growth was 104% in the assay with U251 CNS; 98% in the assay with SN12C renal; 88.3% with UO-31 renal; 101% with SK-OV-3 ovarian; 100% in the assay with MDA-MB-435 melanoma; 100% in the assay with SW-620 colon. Moreover, the growth was 94.2% in the assay with HCT-116 colon and 110% in the assay with KM12 colon.
As to `C=CCc1ccc(OC(=O)Cc2ccccc2)c(OC)c1`, the growth with NCI-H23 lung was 93.8%; with NCI-H226 lung it was 95%; in the assay with NCI-H322M lung it was 98.3%; in the assay with HOP-62 NSCLC it was 93.2%; in the assay on NCI-H460 lung it was 105%; in the assay with 786-0 renal, 99.2%. Besides, the growth in the assay with DU-145 prostate is 111%; with MDA-MB-231 breast, 106%; in the assay on SF-268 CNS it was 107%; in the assay on SF-539 CNS, 97.8%; in the assay on M14 melanoma, 106%; in the assay with SNB-19 CNS, 110%. Moreover, the growth with U251 CNS is 99.3%; in the assay on SN12C renal it was 99.5%; with UO-31 renal it was 77.1%; in the assay on SK-OV-3 ovarian, 94.2%; in the assay on MDA-MB-435 melanoma, 107%; in the assay with SW-620 colon, 106%. Further, the growth is 105% in the assay with HCT-116 colon and 110% in the assay with KM12 colon.
As for `C1CN1c1nc(N2CC2)nc(N2CC2)n1`, the growth in the assay with NCI-H23 lung is 15.8%; in the assay on NCI-H226 lung, 58.6%; in the assay on NCI-H322M lung, 78.1%; in the assay with HOP-62 NSCLC, 31.3%; with NCI-H460 lung, 16.5%; with 786-0 renal, 9.79% (active). Also, the growth is -1.22% (active) with DU-145 prostate; 87.8% in the assay with MDA-MB-231 breast; 30.4% in the assay on SF-268 CNS; -7.16% (active) with SF-539 CNS; 25.1% in the assay with M14 melanoma; 35.9% in the assay on SNB-19 CNS. The growth is 7.27% (active) in the assay on U251 CNS; 51.7% in the assay on SN12C renal; 1.86% (active) in the assay on UO-31 renal; 38.1% in the assay on SK-OV-3 ovarian; 63.9% in the assay with MDA-MB-435 melanoma; 51.8% in the assay with SW-620 colon. The growth with HCT-116 colon was 42.6%; in the assay with KM12 colon it was 61.8%.
Consider `CCC(C)[C@H]1O[C@]2(C=C[C@@H]1C)C[C@@H]1C[C@@H](C/C=C(\C)[C@@H](OC3C[C@H](OC)C(O[C@H]4C[C@H](OC)[C@@H](O)[C@H](C)O4)[C@H](C)O3)[C@@H](C)/C=C/C=C3\CO[C@@H]4[C@H](O)C(C)=C[C@@H](C(=O)O1)[C@]34O)O2` (stereo not given in full), for which the growth in the assay on NCI-H23 lung was 5.82% (active); with NCI-H226 lung, -15.6% (active); with NCI-H322M lung it was 25.7%; with HOP-62 NSCLC it was -6% (active); with NCI-H460 lung it was -34.5% (active); with 786-0 renal, 0.269% (active). Further, the growth is 11.4% with DU-145 prostate; -58.2% (active) with MDA-MB-231 breast; 1.66% (active) in the assay with SF-268 CNS; -71.6% (active) in the assay on SF-539 CNS; -46.7% (active) in the assay with M14 melanoma; 23.2% with SNB-19 CNS. Besides, the growth in the assay with U251 CNS is -16% (active); with SN12C renal it was 1.84% (active); with UO-31 renal it was 10.1%; in the assay with SK-OV-3 ovarian it was 12.6%; in the assay on MDA-MB-435 melanoma, -31.6% (active); with SW-620 colon it was -72% (active). Also, the growth with HCT-116 colon was -81.1% (active); in the assay on KM12 colon it was -12.3% (active).
For the compound `O=C(CCCN1CCC2(CC1)C(=O)NCN2c1ccc(F)cc1)c1ccc(F)cc1`, the growth in the assay with NCI-H23 lung is 98.2%; in the assay on NCI-H226 lung, 78.4%; in the assay on NCI-H322M lung it was 90%; in the assay with HOP-62 NSCLC it was 95.9%; with NCI-H460 lung it was 96.8%; with 786-0 renal, 101%. Besides, the growth is 122% in the assay on DU-145 prostate; 98.1% in the assay on MDA-MB-231 breast; 112% with SF-268 CNS; 93.2% in the assay on SF-539 CNS; 97.3% with M14 melanoma; 95.6% in the assay with SNB-19 CNS. Moreover, the growth in the assay on U251 CNS was 102%; in the assay with SN12C renal, 98%; with UO-31 renal it was 83.6%; in the assay on SK-OV-3 ovarian it was 98.4%; with MDA-MB-435 melanoma, 109%; with SW-620 colon, 106%. For the same compound, the growth was 88.6% in the assay with HCT-116 colon and 108% in the assay on KM12 colon.
As to `[N-]=[N+]=NC(C(=O)O)c1ccccc1` (stereo not given), the growth was 99.2% in the assay on NCI-H23 lung; 125% in the assay on NCI-H226 lung; 101% in the assay with NCI-H322M lung; 101% in the assay with HOP-62 NSCLC; 115% in the assay on NCI-H460 lung; 103% with 786-0 renal. For the same compound, the growth in the assay with DU-145 prostate was 116%; with MDA-MB-231 breast, 110%; with SF-268 CNS it was 118%; with SF-539 CNS, 93.9%; in the assay with M14 melanoma it was 101%; in the assay with SNB-19 CNS it was 100%. For the same compound, the growth was 104% in the assay with U251 CNS; 119% in the assay on SN12C renal; 88.9% with UO-31 renal; 99.5% with SK-OV-3 ovarian; 99.9% in the assay on MDA-MB-435 melanoma; 107% in the assay on SW-620 colon. Further, the figures for the growth in the assay on HCT-116 colon and with KM12 colon were 101% and 111%, respectively.
For `COC(=O)C1CC2c3ccccc3C1c1ccccc12` (stereo not given), the growth with NCI-H23 lung is 111%; in the assay with NCI-H226 lung, 92.3%; with NCI-H322M lung, 98.8%; in the assay on HOP-62 NSCLC it was 91.3%; in the assay on NCI-H460 lung, 104%; with 786-0 renal, 104%. Further, the growth is 119% in the assay on DU-145 prostate; 122% with MDA-MB-231 breast; 107% in the assay with SF-268 CNS; 101% in the assay on SF-539 CNS; 107% in the assay on M14 melanoma; 117% in the assay on SNB-19 CNS. In addition, the growth is 101% in the assay on U251 CNS; 97.7% in the assay with SN12C renal; 83.6% in the assay with UO-31 renal; 99.1% in the assay on SK-OV-3 ovarian; 107% in the assay with MDA-MB-435 melanoma; 106% with SW-620 colon. Further, the growth in the assay on HCT-116 colon was 106%; in the assay with KM12 colon it was 113%.
